Source: PubChem BioAssay (NCATS)
Results filed as inconclusive are left out. Entries that show only a call come without a potency. Active and inactive are the calls of the source. Calls come from the whole dose curve; as a rule, active = well fitted curve in the direction sought with a large enough effect; inconclusive = small, poorly fitted or top-dose-only effect, or another doubt; inactive = no such curve, though single readings can be large; an effect the other way counts as inactive or inconclusive.

Tests used:
[1] = Cell Viability - LYMP1-003 - Assay at 24 hr (AID 963); note: potency is the fitted concentration of half-maximal effect
Summary of the method: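 Human lymphoblastoid LYMP1-003 cells, 2500/well, treated 24 h at 37 C in complete medium. Viability read as intracellular ATP by CellTiter-Glo luminescence after 30 min at room temperature; AC50 from Hill-equation fits of qHTS concentration-response.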

[2] = Cell Viability - LYMP1-003 - Assay at 40 hr (AID 964); note: nearly all actives have a fitted effect of over 60% in size; note: potency is the fitted concentration of half-maximal effect
Summary of the method: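 LYMP1-003 human lymphoblastoid cells, 2500/well, preincubated 5 h at 37 C, then treated with compound for 40 h at 37 C. Intracellular ATP read by CellTiter-Glo luminescence after 30 min at room temperature; AC50 from Hill-equation fits.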

[3] = Cell Viability - LYMP2-003 (AID 965);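 note: cells exposed to compounds for 24 h before reading; nearly all actives have a fitted effect of over 50% in size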; note: potency is the fitted concentration of half-maximal effect
Summary of the method: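 Acute cytotoxicity is scored as a concentration-dependent drop in intracellular ATP, measured by luciferase luminescence in human lymphoblastoid cells treated for 24 hours at 37 C. AC50 values derive from Hill-equation modelling.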

[4] = Cell Viability - LYMP2-004 (AID 966); note: nearly all actives have a fitted effect of over 65% in size; note: potency is the fitted concentration of half-maximal effect
Summary of the method: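 Lymphoblastoid LYMP2-004 cells, 2500 per well, were preincubated for 5 hr and then treated with compound for 24 h at 37 C in complete medium. Viability was read as cellular ATP by CellTiter-Glo luminescence, and AC50 values were taken from Hill fits to concentration-response data.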

[5] = Cell Viability - LYMP2-011 (AID 969); note: nearly all actives have a fitted effect of over 60% in size; note: potency is the fitted concentration of half-maximal effect
Summary of the method: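 2500 cells/well in complete medium, compound-treated 24 h at 37 C. Viability read as intracellular ATP by CellTiter-Glo luminescence after 30 min at room temperature. AC50 from Hill fits of qHTS concentration-response data.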

[6] = Cell Viability - LYMP2-013 (AID 970); note: nearly all actives have a fitted effect of over 55% in size; note: potency is the fitted concentration of half-maximal effect
Summary of the method: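 Human lymphoblastoid LYMP2-013 cells, 2500/well, treated 24 h at 37 C in complete medium; viability as intracellular ATP by CellTiter-Glo luminescence after 30 min. AC50 from Hill fits of qHTS concentration-response.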

[7] = Cell Viability - LYMP2-017 (AID 972); note: nearly all actives have a fitted effect of over 55% in size; note: potency is the fitted concentration of half-maximal effect
Summary of the method: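 LYMP2-017 human lymphoblastoid cells (2500/well) settled 5 hr at 37 C, then exposed to compound 24 hr at 37 C in complete medium. Viability taken as intracellular ATP by CellTiter-Glo luminescence after 30 min at RT; AC50 from Hill fits.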

[8] = Cell Viability - LYMP2-019 (AID 973); note: nearly all actives have a fitted effect of over 55% in size; note: potency is the fitted concentration of half-maximal effect
Summary of the method: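 Human lymphoblastoid LYMP2-019 cells (2500/well) preincubated 5 h at 37 C, then treated 24 h at 37 C in complete medium. Viability by CellTiter-Glo ATP luminescence after 30 min at room temperature; AC50 from Hill fits.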

[9] = Cell Viability - LYMP2-021 (AID 974);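 note: compound exposure lasts 24 hours at 37 °C; nearly all actives have a fitted effect of over 55% in size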; note: potency is the fitted concentration of half-maximal effect
Summary of the method: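 Human lymphoblastoid LYMP2-021 cells, 2500/well in complete medium, treated 24 hours at 37 C. Intracellular ATP by CellTiter-Glo luminescence (30 min, RT); AC50 from Hill fits of concentration-response.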

[10] = Cell Viability - LYMP2-023 (AID 975); note: nearly all actives have a fitted effect of over 55% in size; note: potency is the fitted concentration of half-maximal effect
Summary of the method: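 LYMP2-023 human lymphoblastoid cells, 2500/well, preincubated 5 hr at 37 C, then compound-treated 24 hr at 37 C in complete medium. CellTiter-Glo luminescence (ATP) after 30 min at room temperature; AC50 from Hill-equation fits; tetraoctylammonium bromide positive control.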

[11] = Cell Viability - LYMP2-006 (AID 978); note: nearly all actives have a fitted effect of over 60% in size; note: potency is the fitted concentration of half-maximal effect
Summary of the method: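 Concentration-dependent loss of intracellular ATP in a human lymphoblastoid line after 24 hr treatment at 37 C was measured by CellTiter-Glo luminescence, with AC50 values obtained from standard Hill-equation modelling.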

[12] = Cell Viability - LYMP2-008 (AID 980); note: nearly all actives have a fitted effect of over 60% in size; note: potency is the fitted concentration of half-maximal effect
Summary of the method: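 LYMP2-008 lymphoblastoid cells (2500/well) plated 5 h, then treated 24 h at 37 C in complete medium. Viability read as intracellular ATP by CellTiter-Glo luminescence after 30 min at room temperature; AC50 from Hill fits.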

[13] = Cell Viability - LYMP2-010 (AID 981); note: nearly all actives have a fitted effect of over 55% in size; note: potency is the fitted concentration of half-maximal effect
Summary of the method: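 Human lymphoblastoid LYMP2-010 cells (2500/well) treated 24 h at 37 C in complete medium; viability read as intracellular ATP by CellTiter-Glo luminescence. AC50 from Hill fits of concentration-response data; tetraoctylammonium bromide positive control.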

[14] = Cell Viability - LYMP2-012 (AID 982); note: potency is the fitted concentration of half-maximal effect
[15] = Cell Viability - LYMP2-014 (AID 983); note: nearly all actives have a fitted effect of over 50% in size; note: potency is the fitted concentration of half-maximal effect
Summary of the method: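 LYMP2-014 human lymphoblastoid cells, 2500/well, treated 24 h at 37 C in complete medium; viability by CellTiter-Glo ATP luminescence after 30 min at room temperature. AC50 from Hill fits of qHTS concentration-response; tetraoctylammonium bromide positive control.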

[16] = Cell Viability - LYMP2-016 (AID 984); note: nearly all actives have a fitted effect of over 55% in size; note: potency is the fitted concentration of half-maximal effect
Summary of the method: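 Acute toxicity in a Coriell human lymphoblastoid line is scored as loss of intracellular ATP over 24 h of treatment in complete medium. CellTiter-Glo signal is fitted across concentrations with the Hill equation to give AC50.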

[17] = Cell Viability - LYMP2-005 (AID 967); note: series mostly up to about 92 µM
Summary of the method: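 qHTS viability screen in LYMP2-005 cells: 24 h at 37 C with compound, ATP luminescence via CellTiter-Glo, AC50 from Hill curves.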

[18] = Cell Viability - LYMP2-009 (AID 968); note: nearly all actives have a fitted effect of over 55% in size; note: potency is the fitted concentration of half-maximal effect
[19] = Cell Viability - LYMP2-015 (AID 971); note: nearly all actives have a fitted effect of over 55% in size; note: potency is the fitted concentration of half-maximal effect
Summary of the method: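 LYMP2-015 human lymphoblastoid cells (2500/well) in complete medium, compound-treated 24 h at 37 C; viability read as cellular ATP by CellTiter-Glo luminescence after 30 min at room temperature. AC50 from Hill-equation fits of qHTS concentration-response data.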

[20] = Cell Viability - LYMP2-025 (AID 976); note: series mostly up to about 92 µM
Summary of the method: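 Human lymphoblastoid LYMP2-025 cells, 2500/well, exposed 24 h at 37 C in complete medium in 1536-well qHTS. Viability as cellular ATP by CellTiter-Glo luminescence; AC50 from Hill fits of concentration-response data.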

Compound	Potency [1]	Potency [2]	Potency [3]	Potency [4]	Potency [5]	Potency [6]	Potency [7]	Potency [8]	Potency [9]	Potency [10]	Potency [11]	Potency [12]	Potency [13]	Potency [14]	Potency [15]	Potency [16]	outcome [17]	Potency [18]	Potency [19]	outcome [20]
CC1=C(/C=C/C(C)=C/C=C/C(C)=C/C(=O)Nc2ccc(O)cc2)C(C)(C)CCC1	50.1 µM (active)	39.8 µM (active)	39.8 µM (active)	39.8 µM (active)	63.1 µM (active)	50.1 µM (active)	50.1 µM (active)	50.1 µM (active)	50.1 µM (active)	50.1 µM (active)	50.1 µM (active)	50.1 µM (active)	50.1 µM (active)	39.8 µM (active)	50.1 µM (active)	63.1 µM (active)	–	–	–	–
CCCCC1C(=O)N(c2ccccc2)N(c2ccccc2)C1=O	inactive	inactive	inactive	inactive	inactive	inactive	–	inactive	inactive	inactive	inactive	inactive	inactive	inactive	inactive	inactive	inactive	inactive	inactive	inactive
O=c1[nH]cnc2c1ncn2[C@H]1CC[C@@H](CO)O1	inactive	inactive	inactive	inactive	inactive	inactive	inactive	inactive	inactive	inactive	inactive	inactive	inactive	inactive	inactive	inactive	inactive	inactive	inactive	inactive
O=C1NC(=O)C(c2ccccc2)(c2ccccc2)N1	inactive	inactive	inactive	inactive	inactive	inactive	inactive	inactive	inactive	inactive	inactive	inactive	inactive	inactive	inactive	inactive	inactive	inactive	inactive	inactive
CC(=O)O[C@]1(C(C)=O)CC[C@H]2[C@@H]3C=C(Cl)C4=CC(=O)[C@@H]5C[C@@H]5[C@]4(C)[C@H]3CC[C@@]21C	inactive	inactive	inactive	–	inactive	inactive	inactive	inactive	inactive	inactive	inactive	inactive	inactive	inactive	inactive	inactive	–	inactive	inactive	inactive
O=C(O)c1cc(O)c2c(c1)C(=O)c1cccc(O)c1C2=O	inactive	inactive	inactive	inactive	–	–	–	–	–	–	–	–	inactive	inactive	inactive	inactive	inactive	–	50.1 µM (active)	–
CC(=O)c1ccc(S(=O)(=O)NC(=O)NC2CCCCC2)cc1	inactive	inactive	inactive	inactive	inactive	inactive	inactive	inactive	inactive	inactive	inactive	inactive	inactive	inactive	inactive	inactive	inactive	inactive	inactive	inactive
CC/C(=C(\c1ccccc1)c1ccc(OCCN(C)C)cc1)c1ccccc1	–	50.1 µM (active)	39.8 µM (active)	–	50.1 µM (active)	50.1 µM (active)	50.1 µM (active)	50.1 µM (active)	50.1 µM (active)	50.1 µM (active)	50.1 µM (active)	50.1 µM (active)	50.1 µM (active)	50.1 µM (active)	50.1 µM (active)	39.8 µM (active)	–	50.1 µM (active)	–	–
O=c1c(-c2ccc(O)cc2)coc2cc(O)ccc12	inactive	–	inactive	inactive	inactive	inactive	inactive	inactive	inactive	inactive	inactive	inactive	inactive	–	inactive	inactive	inactive	inactive	inactive	inactive
CCCNC(=O)NS(=O)(=O)c1ccc(Cl)cc1	inactive	inactive	inactive	inactive	inactive	inactive	inactive	inactive	inactive	inactive	inactive	inactive	inactive	inactive	inactive	inactive	inactive	inactive	inactive	inactive
CCn1cc(C(=O)O)c(=O)c2ccc(C)nc21	inactive	inactive	inactive	inactive	inactive	inactive	inactive	inactive	inactive	inactive	inactive	inactive	inactive	inactive	inactive	inactive	inactive	inactive	inactive	inactive
O=c1c(O)c(-c2ccc(O)cc2)oc2cc(O)cc(O)c12	inactive	inactive	inactive	inactive	inactive	inactive	inactive	inactive	inactive	inactive	inactive	inactive	inactive	inactive	inactive	inactive	inactive	inactive	inactive	inactive
CN(C)CCC(c1ccccc1)c1ccccn1 (configuration not stated)	inactive	inactive	inactive	inactive	inactive	inactive	inactive	inactive	inactive	inactive	inactive	inactive	inactive	inactive	inactive	inactive	inactive	inactive	inactive	inactive
O=c1cc(-c2ccc(O)cc2)oc2cc(O)cc(O)c12	inactive	–	inactive	inactive	–	–	–	inactive	–	–	–	–	–	–	inactive	–	inactive	–	–	–
O=C(O)Cc1cccc2ccccc12	inactive	inactive	inactive	inactive	inactive	inactive	inactive	inactive	inactive	inactive	inactive	inactive	inactive	inactive	inactive	inactive	inactive	inactive	inactive	inactive
